High-throughput results as filed in PubChem BioAssay.
RECQ1 inh-1: blocks DNA unwinding by human RECQ1; P46063; RECQ1 DNA unwinding, red fluorescence kinetic read; Potency, µM (series often up to 57.3 µM), without a hit: at the highest dose activity, negative = inhibition, most hits filed as inhibitors; 240,000 tested, 0.54% active;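 note: plate controls were vehicle for no effect and no enzyme for full effect; nearly all actives have a fitted effect of over 30% in size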
Target sequence (P46063 whole entry, looked up): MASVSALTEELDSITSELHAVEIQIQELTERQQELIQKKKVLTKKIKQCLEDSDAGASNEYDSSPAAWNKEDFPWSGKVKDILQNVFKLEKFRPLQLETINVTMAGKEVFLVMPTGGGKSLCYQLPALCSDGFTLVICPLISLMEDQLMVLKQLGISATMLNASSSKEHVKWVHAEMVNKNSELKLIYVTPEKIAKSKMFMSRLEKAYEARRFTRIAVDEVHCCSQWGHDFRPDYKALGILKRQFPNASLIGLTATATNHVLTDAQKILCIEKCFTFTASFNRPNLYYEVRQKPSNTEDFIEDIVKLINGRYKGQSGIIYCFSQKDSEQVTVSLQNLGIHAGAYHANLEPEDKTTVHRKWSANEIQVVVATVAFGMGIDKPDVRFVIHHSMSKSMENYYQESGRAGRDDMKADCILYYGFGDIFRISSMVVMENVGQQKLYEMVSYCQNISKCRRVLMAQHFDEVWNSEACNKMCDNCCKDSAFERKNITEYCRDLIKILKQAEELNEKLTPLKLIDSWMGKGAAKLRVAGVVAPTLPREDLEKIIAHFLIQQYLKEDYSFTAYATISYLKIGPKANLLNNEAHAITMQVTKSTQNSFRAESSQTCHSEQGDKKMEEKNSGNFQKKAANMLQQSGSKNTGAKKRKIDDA
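50 nM RECQ1T1 preincubated 15 min with compound in Tris pH 8.0 buffer with MgCl2, DTT, Tween-20 and 2.5 ug/ml poly(dI-dC); started with 200 nM TAMRA/BHQ-2 forked duplex and 2 mM ATP. Unwinding read as fluorescence (525/598 nm), two reads 2 h apart.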
TexasRed fluor: counter-screen for TRb-SRC2 inhibitors: fluorescence interference; TRb/SRC2 Texas Red total fluorescence interference; 280,000 tested, 0.29% active; Potency, µM (doses to about 106 µM), inactives show at the top dose fluorescence change, negative = quenching; AID 1479; active = well fitted curve in either direction with a large enough effect; inconclusive = small, poorly fitted or top-dose-only effect
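Human TRβ ligand-binding domain (0.6 uM) and Texas Red SRC2 peptide (20 nM) in Tris buffer with 1 uM T3 and 5% DMSO were incubated with pinned compound for 5 hr at ambient temperature. Total fluorescence was computed as S + 2P (555/632 nm).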
TRb SRC2 PPI: TRbeta-SRC2 interaction inhibition; 280,000 tested, 0.065% active; P10828; Potency, µM (titrated, usually from 106 µM), for inactives: top-dose activity change, negative = inhibition, usual class: inhibitors; TRbeta-SRC2 peptide binding, fluorescence polarization; receptor liganded with 1 µM T3; AID 1469;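 note: plate controls were bound peptide for no effect and peptide without receptor for full effect; nearly all actives have a fitted effect of over 50% in size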
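Assay buffer: 20 mM Tris-HCl, 100 mM NaCl, 10% glycerol, 1 mM EDTA, 0.01% NP-40, 1 mM DTT, 1 uM T3, 5% DMSO; TRb LBD 0.6 uM, Texas Red SRC2 20 nM; FP after 5 hr.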
BLM inh: blocks DNA unwinding by human BLM helicase. P54132. recombinant BLM DNA unwinding, fluorescence dequenching. Potency, µM (top dose mostly 56.1 µM), without a hit: top-dose activity change, negative = inhibition, hits mostly inhibitors. 350,000 tested, 0.2% active. AID 2528;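 note: plate controls were vehicle for no effect and no enzyme for full effect; nearly all actives have a fitted effect of over 35% in size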
RECQ1 inh conf: confirmation of human RECQ1 helicase inhibitors | 610 tested, 28% active | shares compounds with RECQ1 inh-1 | Potency, µM (doses to about 229 µM), for inactives: top-dose activity change, negative = inhibition, most hits filed as inhibitors | RECQ1 helicase DNA unwinding, fluorescence; note: nearly all actives have a fitted effect of over 45% in size
ADP FP counter: counter-screen for RECQ1 inhibitors: ADP displacement; ADP fluorescence polarization displacement counterscreen; shares compounds with RECQ1 inh-1; Potency, µM (top dose mostly 228 µM), for inactives: at the top dose activity change, negative = inhibition, usual class: inhibitors; 530 tested, 27% active; note: nearly all actives have a fitted effect of over 45% in size
RECQ1 inh-2: RECQ1 helicase inhibition confirmed, round 2. recombinant RECQ1 DNA unwinding, red fluorescence. AID 504841. Potency, µM (top dose mostly 119 µM), for the others: top-dose activity, negative = inhibition, usual class: inhibitors. shares compounds with RECQ1 inh-1. 1,100 tested, 15% active; note: nearly all actives have a fitted effect of over 50% in size
An asterisk follows results filed as active; i = inactive; ? = inconclusive; nt = not tested or not shown; [ ] = another dose, or the depositor's remark. Rows were chosen to be rich in hits. Some 0.64% of all compounds tested hit in one or more screens of this group. Unless noted, calls come from the whole dose curve; as a rule, active = well fitted curve in the direction sought with a large enough effect; inconclusive = small, poorly fitted or top-dose-only effect, or another doubt; inactive = no such curve, though single readings can be large; an effect the other way counts as inactive or inconclusive. Unless noted, % is set by controls: 0 for no effect and ±100 for the full control effect; potency is the fitted concentration of half-maximal effect.

SMILES	RECQ1 inh-1	TexasRed fluor	TRb SRC2 PPI	BLM inh	RECQ1 inh conf	RECQ1 inh-2	others
CS(=O)(=O)N1CCN(c2ccc([N+](=O)[O-])c(NCc3ccc(Cl)cc3)c2)CC1	32µM*	-2%	7%	16µM*	nt	?
O=c1cc(CSc2ccc(Cl)cc2)[nH]c2[nH]n(-c3ccccc3)c(=O)c12	?	-13%	-9%	-16%	nt	-5%
CCOC(=O)C1=C(N)n2c(s/c(=C\c3ccco3)c2=O)=C(C(=O)OCC)C1c1ccco1 (centres undefined)	?	-4%	-2%	-11%	nt	?
COCC(=O)N(C)C1(c2nnnn2CCOC(=O)Nc2cccc3ccccc23)CCCC1	32µM*	0%	3%	-13%	nt	-9%
CN1C(=O)c2ccccc2Sc2ccc(NC(=O)N3CCN(c4ccccc4F)CC3)cc21	nt	-2%	-5%	-9%	nt	nt
COc1ccc(-n2c(Cc3cccn3C)nnc2SCC(=O)Nc2ccc(C(C)=O)cc2)cc1	22µM*	2%	-1%	-7%	nt	-4%
O=C(O)c1c2c(nc3ccc(S(=O)(=O)N4CCC(C(=O)N5CCCCC5)CC4)cc13)CCCC2	?	1%	-3%	-6%	nt	8%
O=C(/C=C/c1ccccc1)NCCc1ccccc1	18µM*	-2%	0%	-20%	11%[114 µM]	?	ADP FP counter=?
S=C(NCc1ccco1)Nc1ccc(Oc2ccc(Cl)cc2)cc1	?	-1%	5%	-14%	nt	-28%
CCOC(=O)c1ccc2c(c1)nc(SCC(=O)c1cc3ccccc3o1)n2CC	?	9%	1%	-9%	nt	?
CCOc1ccc(NC(=O)NCCN2CCN(c3cc(Cl)ccc3C)CC2)cc1	nt	-1%	-1%	-2%	nt	nt
COCCn1c(=NC(=O)c2ccc(S(=O)(=O)N3CCc4ccccc4C3)cc2)sc2cc(OC)ccc21	-2%	1%	-2%	-2%	2%	nt	ADP FP counter=-6%
CCC(Sc1nc2ccncc2[nH]1)C(=O)Nc1cc(C)ccc1C (centres undefined)	nt	-3%	-4%	-3%	nt	nt
Cc1ccc(NS(=O)(=O)c2ccc(NC(=O)c3cccc(NC(=O)C(C)C)c3)cc2)cc1	?	-5%	4%	-11%	nt	-17%
CCN(CC)C(=O)CC(c1ccc(OC)cc1)c1c(OC)cc(OC)c2c(-c3ccccc3)cc(=O)oc12 (centres undefined)	20µM*	0%	4%	-27%	nt	?
CC(C)CNC(=O)N1[C@H](c2cccs2)[C@@H](C)C(=O)[C@@H](C)[C@@H]1c1cccs1	nt	0%	-5%	-4%	nt	nt
O=C(c1ccc(Nc2nccc(-c3cc4ccccc4s3)n2)cc1)N1CCC(N2CCCC2)CC1	?	-11%	16%	?	nt	25µM*
O=C(CN1C(=O)S/C(=C\c2cc(Cl)c(O)c(Cl)c2)C1=O)Nc1ccccc1	nt	nt	nt	-6%	nt	nt
O=C1/C(=C/c2ccncc2)SC(=S)N1Cc1ccccc1	i	1%	4%	3%	nt	nt
COc1ccc(Cl)cc1NC(=O)Cn1c(=O)n(-c2ccc(C)cc2)c(=O)c2ccc(C(=O)NCc3ccccc3Cl)cc21	nt	0%	-2%	-3%	nt	nt
CCOC(=O)C1=C(N)n2c(s/c(=C\c3ccco3)c2=O)=C(C(=O)OC(C)C)C1c1ccco1 (centres undefined)	32µM*	7%	13%	-12%	nt	-26%
O=C1c2c(O)ccc(O)c2C(=O)c2c(NCCNCCO)ccc(NCCNCCO)c21	3.5µM*	-10%	-18%	10µM*	45µM*	nt	ADP FP counter=5.6µM*
O=C(CCS(=O)(=O)c1ccc(Br)cc1)Nc1ccc(Cl)cc1F	-5%	2%	2%	3%	nt	nt
CCC(=O)NC(=S)Nc1ccc(S(=O)(=O)N2CCN(C)CC2)cc1	-8%	5%	-1%	1%	nt	nt
CCOC(=O)Cc1csc(SCC(=O)Nc2sc3c(c2C(N)=O)CCC3)n1	?	-11%	-3%	-21%	nt	?
SMILES	RECQ1 inh-1	TexasRed fluor	TRb SRC2 PPI	BLM inh	RECQ1 inh conf	RECQ1 inh-2	others
COC(=O)COc1ccc(C2Nc3c(Cl)ccc(C(=O)O)c3C3C=CCC32)cc1 (centres undefined)	28µM*	1%	-5%	-6%	nt	?
Cc1oc(=O)oc1CN1CCN(c2cc3c(cc2F)c(=O)c(C(=O)O)c2n3C(C)S2)CC1 (centres undefined)	nt	-1%	10%	31%	nt	nt
CC1(OC(=O)c2cccs2)C(=O)C=C2C=C3CCCN3C=C2C1=O (centres undefined)	25µM*	-3%[11.2 µM]	0%[11.2 µM]	22µM*	35µM*	?	ADP FP counter=35µM*
COc1ccc(CCNC(=O)CCCCn2c(=O)c3ccccc3n(Cc3ccc(Cl)cc3)c2=O)cc1OC	nt	-18%	0%	-6%	nt	nt
O=C(CC1N=C2c3ccccc3N=C(SCc3cccc(F)c3)N2C1=O)NCc1ccc2c(c1)OCO2 (centres undefined)	nt	-5%	-4%	2%	nt	nt
COc1ccc(-c2onc(C)c2C)cc1S(=O)(=O)N1CCc2ccccc21	nt	-1%	2%	-10%	nt	nt
O=C(CSc1ncnc2sc3c(c12)CCCC3)c1ccco1	?	-5%	-23%	-20%	nt	-23%
CCOc1ccc(/C=C/c2nc(C#N)c(N3CCN(c4ccccc4)CC3)o2)cc1	nt	-3%	7%	2%	nt	nt
Cc1ccc2oc(=O)c3c4cc(O)c(O)cc4oc3c2c1	-10%	-10%	10%	-5%	nt	nt
CC(C)(C)[C@@H]1C=C(C(=O)O)O[C@H](OCc2ccc(CO)cc2)C1	-8%	-1%	-5%	0%	nt	nt
CCCCCCCC/C=C\CCCCCCCC(=O)OC	nt	0%[201 µM]	7%[201 µM]	nt	nt	nt
CC(=Nc1ccccc1N)c1c(C)cc(=O)n(O)c1O	-2%	3%	12%	-7%	nt	nt
CC(=O)Nc1ccc(Nc2nc3c(S(=O)(=O)c4cccc(Cl)c4)nnn3c3ccsc23)cc1	nt	-2%	-2%	-11%	nt	nt
CC(=O)CC(=O)Nc1ccc(Cl)cn1	i	-1%	-1%	-8%	nt	nt
COc1ccc(-n2c(O)c(/C=N/NS(=O)(=O)c3cc(C)ccc3C)c3ccccc3c2=O)cc1OC	14µM*	8%	25%	-17%	nt	50µM*
COc1ccc(/C=C(\C#N)C(=O)Nc2cccc3ncccc23)cc1OC	i	1%	-1%	-4%	nt	nt
COc1ccccc1NC(=O)Cc1noc(CSc2cc(C)c3ccccc3n2)n1	?	2%	-20%	-9%	nt	-16%
NC(=O)CSc1nc2scc(-c3ccco3)c2c(=O)n1-c1ccccc1	28µM*	-7%	4%	?	?	?	ADP FP counter=-5%[91.9 µM]
Cc1c(N)c(C(C)(C)C)cc(C(C)(C)C)c1[N+](=O)[O-]	i	-2%	6%	-8%	nt	nt
